One may read the viability as a per cent measure of how many cells are alive, often set against a control.

Each structure is given as a SMILES string. The source made the active and inactive calls.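 The calls were made as follows: active = viability loss from added drug above about 55%, and viability with drug at most 40%, in both replicates (limit read from the data, passing the limit was not always enough); inconclusive = both conditions met in only one replicate; inactive = neither replicate meets both conditions.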

The values that follow come from PubChem BioAssay.

The first experiment in a line: MRP1 drug-resistance reversers in H69AR cells – cell-based, doxorubicin co-treatment, pilot screen (AID 601). Conditions: H69AR cells + 2 uM doxorubicin, CellTiter-Glo, 72 h; at 10 µM; stronger effect = higher value.
For `Cc1ccc(C)c(S(=O)(=O)C(C#N)c2nc3ccccc3nc2N2CC(C)OC(C)C2)c1` (stereo not drawn), the differential viability (reversal) is -10.3% (inactive). As for `COC(=O)c1ccccc1S(=O)(=O)N(Cc1cc2cc3c(cc2[nH]c1=O)OCO3)C1CCCCC1`, the differential viability (reversal) is -7.41% (inactive).

As for `CC(C)C(=O)Nc1ccc(C(=O)NCc2cccnc2)cc1`, the differential viability (reversal) is -61.7% (inactive). As to `C=C(c1ccc(O)cc1)c1ccc(O)cc1`, the differential viability (reversal) was -42.8% (inactive). Take `Cc1ccc2c(c1)c1c(n2CC(O)Cn2c(C)nc3ccccc32)/C(=N\O)CCC1` (stereo not drawn): the differential viability (reversal) was -12.7% (inactive). On the same count and under the same terms, with `C=CCn1c(COc2ccc(Cl)cc2)nnc1SCC(=O)N1CC(=O)Nc2ccccc21` the figure was -10.9% (inactive).

For `CCC(Sc1nc2n[nH]c(C)c2c(=N)n1-c1cc(Cl)ccc1C)C(=O)N1CCOCC1` (stereo not drawn), the differential viability (reversal) is 29.3% (inactive). On to `CCOC(=O)c1ccc(N2C(=O)CC(Sc3nnc(C)s3)C2=O)cc1` (stereo not drawn), for which the differential viability (reversal) is 4.82% (inactive). Regarding `N#CC1=C(N)n2c(s/c(=C\c3ccco3)c2=O)=C(C#N)C1c1ccco1` (stereo not drawn), the differential viability (reversal) was -10.7% (inactive). On the same count and under the same terms, to `COc1ccc(N2CCN(Cc3cc(=O)oc4cc(C)c(Cl)c(C)c34)CC2)cc1` belongs -1.03% (inactive). Regarding `Cc1ccc(S(=O)(=O)N2CCOCC2)cc1C(=O)Nc1ccc(-c2cn3ccsc3n2)cc1`, the differential viability (reversal) is -0.105% (inactive). Same read-out and setting: with `CCCCCCc1ccc(-c2ncc(N)cn2)cc1` the figure was -5.17% (inactive); with `COc1cc(-c2noc(-c3ccccc3C(=O)NCc3ccco3)n2)cc(OC)c1OC`, -6.29% (inactive). The same measure, in the same setting: with `Cc1ccc2nc(NC(=O)C3CCN(S(=O)(=O)c4cccc5nsnc45)CC3)sc2c1` the figure was -10.7% (inactive). On to `CCOC(=O)c1sc(Nc2nc3c(OC)cccc3s2)nc1C`, for which the differential viability (reversal) is -7.45% (inactive). As for `CC(=O)c1ccccc1Oc1nc(CN2CCOCC2)nc2scc(-c3cccs3)c12`, the differential viability (reversal) was 32.8% (inactive). Take `CCn1c2ccccc2c2cc(NC(=O)Cc3ccc(S(=O)(=O)N4CCOCC4)s3)ccc21`: the differential viability (reversal) is -10.1% (inactive).

`Cc1[nH]nc(N=CC2=C(O)CC(C)(C)CC2=O)c1-c1ccc(Cl)cc1`: the differential viability (reversal) was 1.14% (inactive). As for `N#CC(C(=O)C1CCCCC1)c1nc2ccccc2[nH]1` (stereo not drawn), the differential viability (reversal) is -19.9% (inactive). `O=C(CSc1nnc2scc(-c3ccccc3)n12)Nc1nsc(-c2ccccc2)n1`: the differential viability (reversal) is -14.1% (inactive).

For the compound `CC(C)(C)n1nnnc1C(c1ccccc1)N1CCc2ccccc2C1` (stereo not drawn), the differential viability (reversal) was 5.93% (inactive). Still for that read-out and setting: with `CCc1cc2c(=O)c(-c3nc4ccccc4[nH]3)coc2cc1OC(=O)N1CCOCC1` the figure was -13.9% (inactive); with `O=C(Nc1sc2c(c1C(=O)NCc1ccco1)CCCC2)c1ccc2c(c1)OCO2`, -11.3% (inactive); with `Cc1cccc(N2CCN(C(=O)c3ccc(NS(=O)(=O)c4c(C)noc4C)cc3)CC2)c1C`, 13.6% (inactive).

The experiment is the same for the next values; noted with them: H69AR cells + 2 uM doxorubicin, CellTiter-Glo, 72 h; measured here: viability with 2 uM doxorubicin; at 10 µM; stronger effect = lower value.
Regarding `CCOC(=O)c1nnc2cc(-c3ccc(Br)cc3)nn2c1C`, the viability is 43.6%.

For the compound `COc1cccc(C(=O)Nc2c(C(N)=O)oc3ccccc23)c1`, the viability turned out to be 62.4%.

For the compound `CCn1c(CNc2ccc(OC)cc2)nnc1SCC(=O)c1ccc(OC)cc1`, the viability is 65.5%.

With `COc1ccc(Br)cc1C1N2CC3(C)CN1CC(C)(C2)C3=O` (stereo not drawn), the viability came to 87.3%. Turning to `CCOC(=O)c1sc(NC(=O)CSc2n[nH]c(-c3ccccc3)n2)c(C#N)c1C`, the viability worked out at 32%. For `CCOC(=O)N1CCN(CCC(=O)c2ccc(Cl)cc2)CC1`, the viability was determined as 17.9%.

As for `CCOC(=O)c1c(C)oc2c1c(C(c1ccncc1)N1CCOCC1)c(O)c1ccccc12` (stereo not drawn), the viability was 6.38%. With `Cc1c(NC(=O)c2ccc(=O)oc2)c(=O)n(-c2ccccc2)n1C`, the viability came out at 67.2%. Same read-out and setting: with `CCOc1ccccc1-n1nnnc1SCC(=O)Nc1cc2oc3ccccc3c2cc1OC` the figure was 54.7%; with `CC1=C(C(=O)OC2CCCCC2)C(c2ccc(C)o2)C2=C(CC(C)(C)CC2=O)N1` (stereo not drawn), 37.4%; with `Cc1nc2ccccc2c(=O)n1NC(=O)c1c(O)c2c(n(CC(C)C)c1=O)CCCC2`, 66.3%. `COc1ccc(C2=NOC(C(=O)Nc3cc(Br)ccc3O)C2)cc1OC` (stereo not drawn): the viability stood at 70.6%. As to `Cc1ccc(NC(=O)c2oc3ccc(S(=O)(=O)N4CCOCC4)cc3c2C)cc1C`, the viability was found to be 48.6%. The same measure, in the same setting: with `Cc1nn(-c2nc3ccccc3s2)c(C)c1Oc1ccccc1O` the figure was 67%. With `Cc1ccc(S(=O)(=O)c2cc3c(=O)n4ccccc4nc3n(CC3CCCO3)c2=N)cc1C` (stereo not drawn), the viability came to 53.5%. As to `Cc1ccc(C)c(S(=O)(=O)C(C#N)c2nc3ccccc3nc2N2CC(C)OC(C)C2)c1` (stereo not drawn), the viability came to 70.7%. As to `COC(=O)c1ccccc1S(=O)(=O)N(Cc1cc2cc3c(cc2[nH]c1=O)OCO3)C1CCCCC1`, the viability was determined as 67.4%. On to `CC(C)C(=O)Nc1ccc(C(=O)NCc2cccnc2)cc1`, for which the viability turned out to be 72.5%. Still for that read-out and setting: to `C=C(c1ccc(O)cc1)c1ccc(O)cc1` belongs 87.9%; to `Cc1ccc2c(c1)c1c(n2CC(O)Cn2c(C)nc3ccccc32)/C(=N\O)CCC1` (stereo not drawn), 44.1%.

With `C=CCn1c(COc2ccc(Cl)cc2)nnc1SCC(=O)N1CC(=O)Nc2ccccc21`, the viability came out at 73.5%. In the case of `CCC(Sc1nc2n[nH]c(C)c2c(=N)n1-c1cc(Cl)ccc1C)C(=O)N1CCOCC1` (stereo not drawn), the viability was 17%. As to `CCOC(=O)c1ccc(N2C(=O)CC(Sc3nnc(C)s3)C2=O)cc1` (stereo not drawn), the viability amounted to 46.2%. For the compound `N#CC1=C(N)n2c(s/c(=C\c3ccco3)c2=O)=C(C#N)C1c1ccco1` (stereo not drawn), the viability was 58%.

Take `COc1ccc(N2CCN(Cc3cc(=O)oc4cc(C)c(Cl)c(C)c34)CC2)cc1`: the viability was found to be 75.8%.

Take `Cc1ccc(S(=O)(=O)N2CCOCC2)cc1C(=O)Nc1ccc(-c2cn3ccsc3n2)cc1`: the viability worked out at 70.8%. Regarding `CCCCCCc1ccc(-c2ncc(N)cn2)cc1`, the viability stood at 61.9%. As to `COc1cc(-c2noc(-c3ccccc3C(=O)NCc3ccco3)n2)cc(OC)c1OC`, the viability stood at 65.2%.

Turning to `Cc1ccc2nc(NC(=O)C3CCN(S(=O)(=O)c4cccc5nsnc45)CC3)sc2c1`, the viability came out at 76.5%.

On to `CCOC(=O)c1sc(Nc2nc3c(OC)cccc3s2)nc1C`, for which the viability was determined as 66.6%.

For the compound `CC(=O)c1ccccc1Oc1nc(CN2CCOCC2)nc2scc(-c3cccs3)c12`, the viability was found to be 17.1%.

For `CCn1c2ccccc2c2cc(NC(=O)Cc3ccc(S(=O)(=O)N4CCOCC4)s3)ccc21`, the viability is 60.2%.

For `Cc1[nH]nc(N=CC2=C(O)CC(C)(C)CC2=O)c1-c1ccc(Cl)cc1`, the viability came out at 38.9%. As to `N#CC(C(=O)C1CCCCC1)c1nc2ccccc2[nH]1` (stereo not drawn), the viability was 76.1%.

In the case of `O=C(CSc1nnc2scc(-c3ccccc3)n12)Nc1nsc(-c2ccccc2)n1`, the viability turned out to be 75.2%.

For the compound `CC(C)(C)n1nnnc1C(c1ccccc1)N1CCc2ccccc2C1` (stereo not drawn), the viability was 43.4%.

As to `CCc1cc2c(=O)c(-c3nc4ccccc4[nH]3)coc2cc1OC(=O)N1CCOCC1`, the viability turned out to be 71.6%. With `O=C(Nc1sc2c(c1C(=O)NCc1ccco1)CCCC2)c1ccc2c(c1)OCO2`, the viability was 72.7%.

For `Cc1cccc(N2CCN(C(=O)c3ccc(NS(=O)(=O)c4c(C)noc4C)cc3)CC2)c1C`, the viability stood at 46.2%.
